Laboratory results as given in the supplement of paper PMC12494721.
Counter-ions that a name gives are not always drawn.

Legend:
Conditions in all cases: incubation time: 27 h, anaerobic, 37 °C;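 for the amine columns active = adjusted P below 0.05 in both replicates with a change the same way and a mean fold change under 0.8 or over 1.25; inactive = the rest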
[1] = tested on: Clostridium sporogenes DSM 1664; test: growth (OD595) fold change vs plate DMSO controls (fold change (ratio)); higher = more growth
Outline: (§1)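 Absorbance at 595 nm was read after shaking the anaerobic mGAM cultures, which had grown in 96-well plates for 27 h at 37 °C. After blank subtraction and background correction against 20 µM compound solutions in water, a calibration factor of 5 gave OD values. Growth is the fold change against the median of the plate's DMSO controls. Values are the mean of 2 biological replicates, with fold changes above 1.5 set to NA.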

Escherichia coli IAI1 [2] = test: as above
Outline: as §1

[3] = tested on: Klebsiella aerogenes DSM 30053; test: as above
Outline: as §1

[4] = tested on: Klebsiella aerogenes DSM 30053; test: fold change of Histamine concentration vs plate DMSO controls (fold change (ratio)); higher = more amine produced, active = hit call of the paper (significant change in both replicates, either direction)
Outline: (§2)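 Amines were quantified by LC–triple-quadrupole MS in dynamic MRM mode against external calibration curves, with drift correction within each batch. The samples were whole anaerobic mGAM cultures of four gut bacterial strains, grown for 27 h at 37 °C in 80 µL wells and extracted with cold acetonitrile/methanol with 0.1% formic acid, then centrifuged. Values are reported as fold change over DMSO controls on the same plate. The mean of 2 biological replicates is given.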

[5] = tested on: Clostridium sporogenes DSM 1664; test: fold change of Tryptamine concentration vs plate DMSO controls (fold change (ratio)); higher = more amine produced, active = hit call of the paper (significant change in both replicates, either direction)
Outline: as §2

[6] = tested on: Ruminococcus gnavus DSM 108212; test: as above
Outline: as §2

Escherichia coli IAI1 [7] = test: fold change of Putrescine concentration vs plate DMSO controls (fold change (ratio)); higher = more amine produced, active = hit call of the paper (significant change in both replicates, either direction)
Outline: as §2

[8] = tested on: Klebsiella aerogenes DSM 30053; test: as above
Outline: as §2

Escherichia coli IAI1 [9] = test: fold change of Cadaverine concentration vs plate DMSO controls (fold change (ratio)); higher = more amine produced, active = hit call of the paper (significant change in both replicates, either direction)
Outline: as §2

[10] = tested on: Klebsiella aerogenes DSM 30053; test: as above
Outline: as §2

[11] = tested on: Ruminococcus gnavus DSM 108212; test: fold change of 2-Phenylethylamine concentration vs plate DMSO controls (fold change (ratio)); higher = more amine produced, active = hit call of the paper (significant change in both replicates, either direction)
Outline: as §2

[12] = tested on: Ruminococcus gnavus DSM 108212; test: growth (OD595) fold change vs plate DMSO controls (fold change (ratio)); higher = more growth
Outline: as §1

SMILES | growth [1] | growth (Escherichia coli IAI1 [2]) | growth [3] | fold change of Histamine concentration [4] | fold change of Tryptamine concentration [5] | fold change of Tryptamine concentration [6] | fold change of Putrescine concentration (Escherichia coli IAI1 [7]) | fold change of Putrescine concentration [8] | fold change of Cadaverine concentration (Escherichia coli IAI1 [9]) | fold change of Cadaverine concentration [10] | fold change of 2-Phenylethylamine concentration [11] | growth [12]
N[C@@H](C(=O)N[C@@H]1C(=O)N2C(C(=O)O)=C(Cl)CC[C@H]12)c1ccccc1 [Loracarbef] (20 µM) | 0 | 1.15 | 1.13 | 0.886 (inactive) | 0.0238 (active) | 0.345 (active) | 1.05 (inactive) | 1.04 (inactive) | 1.52 (active) | 1.05 (inactive) | 0.319 (active) | –
C[C@@H]1C[C@H]2[C@@H]3C[C@H](F)C4=CC(=O)C=C[C@]4(C)[C@@]3(F)[C@@H](O)C[C@]2(C)[C@@]1(O)C(=O)CO [Flumethasone] (20 µM) | 1.02 | 1 | 1.01 | 0.997 (inactive) | 0.979 (inactive) | 1.01 (inactive) | 0.991 (inactive) | 0.989 (inactive) | 1.04 (inactive) | 0.991 (inactive) | 0.972 (inactive) | 1.2
CC(C)(C)CC(C)(C)c1ccc(OCCOCC[N+](C)(C)Cc2ccccc2)cc1 [Benzethonium chloride] (20 µM) | 0.869 | 0.964 | 1.02 | 1.07 (inactive) | 0.956 (inactive) | 0.866 (inactive) | 0.975 (inactive) | 1.01 (inactive) | 1.02 (inactive) | 0.988 (inactive) | 0.895 (inactive) | –
Cc1c(C)c2c(c(C)c1O)CCC(C)(COc1ccc(CC3SC(=O)NC3=O)cc1)O2 (centres undefined) [Troglitazone] (20 µM) | 1.31 | 0.981 | 1.1 | 0.914 (inactive) | 0.721 (active) | 0.696 (active) | 1.01 (inactive) | 0.995 (inactive) | 1.01 (inactive) | 1.01 (inactive) | 0.777 (active) | –
CC/C=C(\C(=O)N[C@@H]1C(=O)N2C(C(=O)OCOC(=O)C(C)(C)C)=C(COC(N)=O)CS[C@H]12)c1csc(N)n1 [Cefcapene pivoxil hydrochloride monohydrate] (20 µM) | 0.716 | 0.786 | 1.07 | 0.95 (inactive) | 1.1 (inactive) | 1.02 (inactive) | 0.961 (inactive) | 0.964 (inactive) | 1.06 (inactive) | 1.03 (inactive) | 1.01 (inactive) | –
CC(C)(C)NC[C@H](O)COc1nsnc1N1CCOCC1 [Timolol maleate salt] (20 µM) | 1 | 1.03 | 1.02 | 1.04 (inactive) | 1.03 (inactive) | 0.991 (inactive) | 1.12 (inactive) | 1.01 (inactive) | 1.02 (inactive) | 1 (inactive) | 0.997 (inactive) | 1.01
NC(=O)c1cc[n+](CC2=C(C(=O)O)N3C(=O)[C@@H](NC(=O)C(c4ccccc4)S(=O)(=O)[O-])[C@H]3SC2)cc1 (some centres undefined) [Cefsulodin Sodium Salt Hydrate] (20 µM) | 0.555 | 1.04 | 1.02 | 1.03 (inactive) | 0.838 (inactive) | 0.779 (inactive) | 1.06 (inactive) | 0.997 (inactive) | 1.1 (inactive) | 0.992 (inactive) | 0.836 (inactive) | –
O=C1CN(/N=C/c2ccc([N+](=O)[O-])o2)C(=O)N1 [Nitrofurantoin] (20 µM) | 1.01 | 0.997 | 0.868 | 1.07 (inactive) | 0.931 (inactive) | 0.808 (inactive) | 0.729 (active) | 0.962 (inactive) | 1.81 (active) | 0.997 (inactive) | 0.923 (inactive) | –
NC(=O)c1cc[n+](CC2=C(C(=O)[O-])N3C(=O)[C@@H](NC(=O)[C@@H](c4ccccc4)S(=O)(=O)O)[C@H]3SC2)cc1 [Cefsulodin sodium salt] (20 µM) | 0.613 | 0.995 | 1.02 | 1 (inactive) | 0.876 (inactive) | 0.796 (active) | 0.97 (inactive) | 1.01 (inactive) | 1.07 (inactive) | 1 (inactive) | 0.886 (inactive) | –
O=C(O)CCNC(=O)c1ccccc1 [Betamipron] (20 µM) | – | 0.817 | 0.813 | 1.02 (inactive) | – | 1 (inactive) | 1.04 (inactive) | 1 (inactive) | 1.06 (inactive) | 1 (inactive) | 0.956 (inactive) | 0.512
C/C=C(/C(=C/C)c1ccc(O)cc1)c1ccc(O)cc1 [Dienestrol] (20 µM) | 1.09 | 1.01 | 1.04 | 1.02 (inactive) | 0.782 (inactive) | 0.285 (active) | 1.06 (inactive) | 0.995 (inactive) | 1.02 (inactive) | 1.03 (inactive) | 0.344 (inactive) | –
O=C1C(CC[S+]([O-])c2ccccc2)C(=O)N(c2ccccc2)N1c1ccccc1 (centres undefined) [Sulfinpyrazone] (20 µM) | – | 0.972 | 1.04 | 0.959 (inactive) | – | 0.904 (inactive) | 0.978 (inactive) | 1.04 (inactive) | 0.991 (inactive) | 1.01 (inactive) | 0.887 (inactive) | 1.06
CO[C@@]1(NC(=O)CSCC#N)C(=O)N2C(C(=O)O)=C(CSc3nnnn3C)CS[C@@H]21 [Cefmetazole sodium salt] (20 µM) | 0 | 0.0115 | 1.16 | 1.12 (inactive) | 0.0521 (active) | 0.978 (inactive) | 0.284 (active) | 1.05 (inactive) | 0.941 (inactive) | 1.03 (inactive) | 1.13 (inactive) | –
CCc1c2c(nc3ccc(OC(=O)N4CCC(N5CCCCC5)CC4)cc13)-c1cc3c(c(=O)n1C2)COC(=O)[C@]3(O)CC [Irinotecan hydrochloride trihydrate] (20 µM) | – | 1.05 | 0.974 | 1.03 (inactive) | – | 0.937 (inactive) | 1.11 (inactive) | 1 (inactive) | 0.994 (inactive) | 0.988 (inactive) | 0.89 (inactive) | 1.06
Cc1nnc(SCC2=C(C(=O)O)N3C(=O)[C@@H](NC(=O)Cn4cnnn4)[C@H]3SC2)s1 [Cefazolin sodium salt] (20 µM) | – | 0.0255 | 1.13 | 0.645 (inactive) | – | 0.0727 (active) | 0.16 (active) | 1.03 (inactive) | 0.613 (active) | 1.05 (inactive) | 0.0761 (active) | 0.0483
Nc1ccn([C@@H]2CS[C@H](CO)O2)c(=O)n1 [Lamivudine] (20 µM) | – | 0.995 | 0.992 | 1.06 (inactive) | – | 1.02 (inactive) | 1.02 (inactive) | 1.03 (inactive) | 1.02 (inactive) | 0.99 (inactive) | 1.02 (inactive) | 0.831
CCOC(=O)C1=C(COCCN)NC(C)=C(C(=O)OC)C1c1ccccc1Cl (centres undefined) [Amlodipine] (20 µM) | – | 1 | 1 | 1.08 (inactive) | – | 0.914 (inactive) | 0.986 (inactive) | 1.03 (inactive) | 1.1 (inactive) | 0.988 (inactive) | 0.918 (inactive) | 1.1
CN(C)CCCN1c2ccccc2CCc2ccccc21 [Imipramine hydrochloride] (20 µM) | – | 1.15 | 1.08 | 0.866 (inactive) | – | 0.975 (inactive) | 1.02 (inactive) | 0.943 (inactive) | 0.976 (inactive) | 1.03 (inactive) | 0.963 (inactive) | 1.34
Cc1cnc(NC(=O)C2=C(O)c3ccccc3S(=O)(=O)N2C)s1 [Meloxicam] (20 µM) | – | 0.997 | 0.98 | 1.03 (inactive) | – | 1.02 (inactive) | 1.04 (inactive) | 0.995 (inactive) | 0.959 (inactive) | 0.996 (inactive) | 1.03 (inactive) | 0.801
CC(=O)Nc1ccc(O)cc1 [Acetaminophen] (20 µM) | – | 0.986 | 0.999 | 0.998 (inactive) | – | – | 1.01 (inactive) | 1 (inactive) | 0.976 (inactive) | 0.993 (inactive) | 1.12 (inactive) | 0.921
CCN(CC)CCNC(=O)c1ccc(N)cc1 [Procainamide hydrochloride] (20 µM) | – | 0.979 | 1.2 | 0.834 (inactive) | – | – | 0.969 (inactive) | 0.987 (inactive) | 1.01 (inactive) | 1.04 (inactive) | 1.05 (inactive) | 0.827
Cc1ccc(NC(=O)c2ccc(CN3CCN(C)CC3)cc2)cc1Nc1nccc(-c2cccnc2)n1 [Imatinib] (20 µM) | – | 1.07 | 1.05 | 1.01 (inactive) | – | 1.07 (inactive) | 0.954 (inactive) | 0.962 (inactive) | 0.95 (inactive) | 1.04 (inactive) | 1.08 (inactive) | 1.17
CN1[C@@H]2CC[C@H]1CC(OC(=O)C(O)c1ccccc1)C2 (mixture of isomers) [(R,S) Homatropine hydrobromide] (20 µM) | – | – | – | 0.867 (inactive) | 1 (inactive) | 0.99 (inactive) | 0.995 (inactive) | 0.995 (inactive) | 1.02 (inactive) | 1.02 (inactive) | 1.01 (inactive) | –
CC[C@]12CCCN3CCc4c(n(c5ccccc45)[C@@](O)(C(=O)OC)C1)[C@@H]32 [Vincamine] (20 µM) | – | 1.01 | 1.05 | 1.01 (inactive) | – | 0.973 (inactive) | 0.996 (inactive) | 1 (inactive) | 1.02 (inactive) | 0.99 (inactive) | 0.942 (inactive) | 0.949
